Data from PubChem BioAssay (NCATS).
Several values for one entry are separate records, joined by “and”; a condition that tells them apart may be missing. Equal entries are not always repeated. Records with an inconclusive call do not appear. Values without a mark were called inactive. Activity calls are given as the source filed them. The call rests on the fitted dose curve; in most records, active means well fitted inhibition curve with a large enough effect; inconclusive means small, poorly fitted or top-dose-only effect; inactive means flat fitted curve, though single readings scatter.

system: NIH3T3; experiment: Cytotoxic Profiling of Annotated Libraries Using Quantitative High-Throughput Screening (AID 1296008); conditions: Five cell lines viability, CellTiter-Glo ATP luminescence, 48-72 h; max response: stronger effect = lower value; further: nearly all actives have a fitted effect of over 60% in size
Procedure, shortened: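 Cells exposed to compounds for 48 or 72 hr at 37 degrees Celsius. Viability read as ATP-coupled luminescence with CellTiter-Glo after 10 min at room temperature.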
On the % scale 0 is the no-effect control and ±100 the full control effect; potency means the concentration at half of the fitted maximal effect.

| SMILES | max response | outcome | Potency |
| --- | --- | --- | --- |
| O=C(NC[C@H](O)CN1CCc2ccccc2C1)c1ccnc(NC2CCC2)c1 | -20.6% | – | – |
| COc1ccc(NC(=O)c2ccc(-c3ccc(C(=N)N)cc3C)cc2)cc1N1CCN(C)CC1 | 2.92% | – | – |
| C[C@@H]1O[C@@H](O[C@H]2[C@@H](OC(=O)[C@]34CCC(C)(C)CC3C3=CCC5[C@@]6(C)C[C@H](O)[C@H](O[C@@H]7O[C@H](CO)[C@@H](O)[C@H](O)[C@H]7O[C@@H]7OC[C@@H](O)[C@H](O)[C@H]7O)[C@@](C)(C(=O)O)C6CC[C@@]5(C)[C@]3(C)CC4)OC[C@H](O)[C@@H]2O)[C@H](O)[C@H](O)[C@H]1O[C@@H]1OC[C@@H](O)[C@H](O)[C@H]1O (stereo partly drawn) | 1.11% | – | – |
| CC1=C2C[C@@]3(C)C(CCC[C@@H]3C)C(O)C2OC1=O (stereo partly drawn) | – | inactive | – |
| CC#C[C@@H](CC(=O)O)c1ccc(OCc2ccc(CN3CCC4(C=Cc5ccccc54)CC3)s2)cc1 | – | inactive | – |
| O=C(N[C@H]1CCN(C(=O)c2cc(C(F)(F)F)cc(C(F)(F)F)c2)[C@H](Cc2ccc(Cl)cc2)C1)c1ccnc2ccccc12 | – | inactive | – |
| Cc1[nH]c2ccccc2c1CCNC(=O)c1cccs1 | 0.258% | – | – |
| C=C[C@](C)(O)CC[C@H]1C(C)=CC(=O)[C@H]2C(C)(C)CCC[C@]12C | 0.554% | – | – |
| CNC(C)C(=O)NC(C(=O)N1CCCC1C(=O)Nc1snnc1-c1ccccc1)C1CCCCC1 (stereo not drawn) | – | inactive | – |
| C/C=C/C=C/C(=O)O[C@@H]1C=C2COC(=O)[C@]2(O)[C@@]2(C)CCCC(C)(C)[C@H]12 | – | inactive | – |
| O=C(NCCCc1ccccc1)C1CCC(CNS(=O)(=O)c2cccc3nsnc23)CC1 (stereo not drawn) | -18.1% | – | – |
| C/C=C(/C=C(C)/C=C/C=C/C=C(\C)C(=O)C12OC1C(O)(CCO)NC2=O)C(=O)OC (stereo not drawn) | -1.05% | – | – |
| COc1ccc(C2(N(C)C(=O)c3ccc(NC(=O)c4ccco4)cc3)CCOCC2)cc1 | -15.7% | – | – |
| Cn1cc(-c2ccc(F)c(C(F)(F)F)c2)nc1C1CCN(c2ncnc3[nH]ncc23)CC1 | 1.5% and -4.9% | – | – |
| CN(C)CCOc1cc(NS(=O)(=O)c2c(Cl)cc(C(F)(F)F)cc2Cl)ccc1Cl | – | inactive | – |
| COc1cc(O)cc(/C=C/c2cccc(O)c2)c1 | -7.28% | – | – |
| O=C(NCCCn1ccnc1)c1cc(-c2ccco2)on1 | 2.29% | – | – |

| SMILES | max response | outcome | Potency |
| --- | --- | --- | --- |
| CCC/C=C\C=C/CCc1cc(O)c([C@@H]2O[C@H](CO)[C@@H](O)[C@H](O)[C@H]2O)c(O)c1C(=O)OC | -3.37% | – | – |
| CC[C@H](C)/C=C(C)/C=C/C1=CC2=C(Cl)C(=O)[C@](C)(O)[C@H](OC(C)=O)[C@H]2CO1 | – | inactive | – |
| O=C(Nc1ccccc1Cl)c1cnc2ccc(C3CCNCC3)cn12 | – | – | 1460 nM (active) |
| CC(C)(C)Sc1c(CC(C)(C)C(=O)O)n(Cc2ccc(Cl)cc2)c2ccc(OCc3ccc4ccccc4n3)cc12 | 1.54% | – | – |
| COc1cc(NC(=O)c2cc(C3CC3)on2)c(OC)cc1Cl | -5.84% | – | – |
| CCOC(=O)CCNc1cc(N2CCc3ccccc3CC2)nc(-c2cccnc2)n1 | – | inactive | – |
| CCOC(=O)C1=Cc2ccc(C(F)(F)C(F)(F)F)cc2N=C(N)C1 | -6.78% | – | – |
| O=S(=O)(Cc1ccccc1)Nc1ccc(-c2ccc3c(cnn3-c3ccc(F)cc3)c2)c(C(F)(F)F)c1 | -4.39% | – | – |
| O=C(Nc1ccc(N2C(=O)[C@@H]3[C@H](C2=O)[C@@H]2C=C[C@H]3C2)c(Cl)c1)c1ccccn1 | -23.8% | – | – |
| COc1ccncc1C(=O)NC(=O)Nc1ccc(-c2ccccc2)c(C(F)(F)F)c1 | 3.25% | – | – |
| CNCCC(c1cccs1)c1ccc(O)c2ccccc12 (stereo not drawn) | – | inactive | – |
| CC1(C)CC[C@]2(C(=O)O)CC[C@]3(C)C(=CCC4[C@@]5(C)C[C@@H](O)[C@H](O)C(CO)(CO)C5CC[C@]43C)C2[C@@H]1O (stereo partly drawn) | -1.94% | – | – |
| CC(C)Oc1ccc(-c2cnc3c(-c4ccnc5ccccc45)cnn3c2)cc1 | 3.7% | – | – |
| CN(C)N(C)C(=O)[C@@]1(Cc2ccccc2)CCCN(C(=O)[C@@H](Cc2c[nH]c3ccccc23)NC(=O)C(C)(C)N)C1 | -7.17% | – | – |
| C=C(CCC1C(C)(O)CCC2C(C)(C)C(O)CCC12C)C(O)CO (stereo not drawn) | -4.7% | – | – |
| COc1cccc(N2CCN(C3=Nc4c(F)cccc4[C@H](CC(=O)O)N3c3cc(C(F)(F)F)ccc3OC)CC2)c1 | 3.41% | – | – |
